Outcome and Potency data for six compounds are collected here from PubChem BioAssay (NCATS).

The structures appear in SMILES notation. Records with an inconclusive call do not appear. Where a call stands in place of a potency, no number is given. Active and inactive are the calls of the source. Unless noted, calls follow the shape of the dose curve; as a rule, active = well fitted curve in either direction with a large enough effect (not every such curve was filed as active); inconclusive = small, poorly fitted or top-dose-only effect, or another doubt; inactive = flat fitted curve, though single readings scatter.

The target in assay [1] is Mitogen-activated protein kinase 10 (Mus musculus) (UniProt Q61831). In words: JNK3 AlphaScreen Assay (AID 530).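 Also: kinase came from lysate of stimulated human HepG2 cells; signal reports phosphorylation of biotinylated GST-cJun 1-79 at Ser73 with 10 µM ATP; series mostly up to about 57 µM.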 An outline of the steps:
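Compound titrations were preincubated 15 minutes at room temperature with substrate, antibody and pre-activated JNK3-containing HepG2 lysate. Reactions were started with 10 uM ATP and stopped with EDTA-containing bead buffer for AlphaScreen detection.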
(In Alpha technology, singlet oxygen from a donor bead excites a nearby acceptor bead.)

The target of assay [2] is 3',5'-cyclic-AMP phosphodiesterase 4B (Homo sapiens) (UniProt Q07343). In words: qHTS Assay for Inhibitors of PDE-IV (AID 607; active = well fitted activation curve with a large enough effect in the main read-out, with a control signal flat, not every such curve was filed as active). A digest of the protocol:
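Cell-based read-out of cAMP via a modified cyclic nucleotide-gated channel and membrane potential dye (535/590 nm) in HEK293 cells expressing PDE4 endogenously. Compounds tested up to 22.9 uM final; 100 uM RO 20-1724 reference.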
Background: In qHTS, concentration-response curves come from the screen itself.

The target in assay [3] is Cytochrome P450 3A4 (Homo sapiens) (UniProt P08684). In words: qHTS Assay for Inhibitors and Substrates of Cytochrome P450 3A4 (AID 884; active = well fitted curve in the direction sought with a large enough effect; an effect the other way counts as inactive or inconclusive; also: potency is read from the fitted curve at half-maximal effect; nearly all actives have a fitted effect of over 50% in size). An outline of the steps:
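20 nM human CYP3A4 with 25 uM Luciferin-PPXE (at KM) in 200 mM KPO4, preincubated 10 min with compound; NADPH regeneration started a 60 min RT reaction. Luciferin detected by luminescence, normalized to 57 uM ketoconazole as full inhibition.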

For assay [4] the target is unchanged. In words: qHTS Assay for Activators of Cytochrome P450 3A4 (AID 885; active = well fitted curve in the direction sought with a large enough effect; an effect the other way counts as inactive or inconclusive; also: nearly all actives have a fitted effect of over 65% in size). A digest of the protocol: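 Signal was normalized against complete inhibition by 57 uM ketoconazole. The reaction used 20nM CYP3A4 with 25uM Luciferin-PPXE, 10-min compound preincubation and a 60-min NADPH-supported step at RT.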

3',5'-cyclic-AMP phosphodiesterase 4B (Homo sapiens), sequence (Q07343 whole entry, looked up): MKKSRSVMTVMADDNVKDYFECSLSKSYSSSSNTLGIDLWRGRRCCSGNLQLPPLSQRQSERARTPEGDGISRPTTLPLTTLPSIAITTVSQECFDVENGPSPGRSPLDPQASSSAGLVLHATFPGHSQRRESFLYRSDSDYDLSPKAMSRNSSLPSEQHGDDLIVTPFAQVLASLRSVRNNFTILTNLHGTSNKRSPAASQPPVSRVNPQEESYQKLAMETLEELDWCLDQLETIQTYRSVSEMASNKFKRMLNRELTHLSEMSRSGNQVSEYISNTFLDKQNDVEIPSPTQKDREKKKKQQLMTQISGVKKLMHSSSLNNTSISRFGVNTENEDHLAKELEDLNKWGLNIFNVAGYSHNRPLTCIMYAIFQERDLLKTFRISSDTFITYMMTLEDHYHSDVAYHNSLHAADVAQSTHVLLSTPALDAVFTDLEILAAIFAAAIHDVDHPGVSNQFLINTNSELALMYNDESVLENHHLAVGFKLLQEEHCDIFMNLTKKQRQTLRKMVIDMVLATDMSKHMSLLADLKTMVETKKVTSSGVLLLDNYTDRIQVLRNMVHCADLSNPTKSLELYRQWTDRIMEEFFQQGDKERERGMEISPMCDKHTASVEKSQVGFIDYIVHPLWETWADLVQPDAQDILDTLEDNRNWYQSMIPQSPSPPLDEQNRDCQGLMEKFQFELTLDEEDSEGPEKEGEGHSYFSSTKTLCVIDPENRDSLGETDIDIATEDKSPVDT
Cytochrome P450 3A4 (Homo sapiens), sequence (P08684 whole entry, looked up): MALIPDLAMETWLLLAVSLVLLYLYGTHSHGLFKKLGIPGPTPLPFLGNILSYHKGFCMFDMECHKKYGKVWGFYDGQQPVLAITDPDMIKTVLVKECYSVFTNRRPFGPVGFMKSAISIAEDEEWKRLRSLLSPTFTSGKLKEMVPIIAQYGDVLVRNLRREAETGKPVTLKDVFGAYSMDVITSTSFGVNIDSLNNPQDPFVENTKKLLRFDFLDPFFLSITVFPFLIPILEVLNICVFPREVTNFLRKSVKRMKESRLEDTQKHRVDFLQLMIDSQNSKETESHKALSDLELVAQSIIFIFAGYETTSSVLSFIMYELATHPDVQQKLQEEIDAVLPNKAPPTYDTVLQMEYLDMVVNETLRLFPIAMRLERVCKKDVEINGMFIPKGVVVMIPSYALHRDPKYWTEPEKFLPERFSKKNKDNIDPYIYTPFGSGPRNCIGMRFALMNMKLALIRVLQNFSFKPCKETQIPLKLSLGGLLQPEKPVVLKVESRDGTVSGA

Take `COC(=O)[C@@]1(Cc2ccc(OC)cc2)[C@H]2c3cc(C(=O)N(C)C)n(Cc4cc(F)c(F)c(F)c4)c3C[C@H]2CN1C(=O)c1ccccc1`: the compound was classed as inactive in assay [1] and in assay [2].

Take `COC(=O)[C@H]1C[C@@H]1[C@H](N)c1ccccc1`: the result in assay [1] and in assay [2] was inactive.

Regarding `COC(=O)[C@@]1(Cc2ccc(F)cc2)[C@H]2c3cc(C(=O)N(C)C)n(CCc4ccc(O)c(O)c4)c3C[C@H]2CN1C(=O)c1ccccc1`, the call in assay [1] and in assay [2] was inactive.

Consider `COC(=O)C1(CC(C)C)C=C2C(=C(C)C(=O)C2C)CN1` (centres undefined), for which the result in assay [1] and in assay [2] was inactive.

`COC(=O)[C@@]1(Cc2ccc(OC)cc2)[C@H]2c3cc(C(=O)N4CCCC4)n(Cc4nc5ccccc5[nH]4)c3C[C@H]2CN1C(=O)c1ccccc1`: the compound was classed as inactive in assay [1] and in assay [2]. The Potency in assay [3] is 2 µM (active). Further, the Potency result in assay [4] was “inactive”.

Take `CCC[C@@H]1C[C@@]1(CCC)[C@@H](NC(=O)Oc1ccccc1)c1ccc(C(=O)OC)cc1`: in assay [1], the call was inactive. The Potency in assay [3] was 15.8 µM (active).
